How the values were obtained:
Assay in all cases: PBM binding z-score (relative to random genomic background probes); higher = stronger binding; sequences stand for … in GC…GCGATTGACAGCGTAGAATGAAGG
[1] = tested on: FXR:RXRa (NR concentration 270 nM, RXRa partner concentration 90 nM)
In short: (§1)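 Probes were double-stranded and carried 34-nt variable regions with direct-repeat seeds, single-nucleotide variants, half-site ablations and random human genomic background sequences, printed on custom Agilent 4×180K protein-binding microarrays. Arrays were incubated 1 h with ligand-free nuclear receptor dimers in PBS pH 7.4, 2% milk, 0.02% Triton X-100, 1 mM DTT, 0.2 mg/mL BSA and 0.4 mg/ml salmon testes DNA. Antibodies against each partner (one per run) detected binding, and scanned fluorescence was regression-normalized. Binding z-scores use the random background probes as reference.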

[2] = tested on: LXRa:RXRa (NR concentration 270 nM, RXRa partner concentration 90 nM)
In short: as §1

[3] = tested on: LXRa homodimer (NR concentration 270 nM)
In short: as §1

[4] = tested on: LXRb:RXRa (NR concentration 270 nM, RXRa partner concentration 90 nM)
In short: as §1

[5] = tested on: LXRb homodimer (NR concentration 270 nM)
In short: as §1

[6] = tested on: PPARa:RXRa (NR concentration 270 nM, RXRa partner concentration 90 nM)
In short: as §1

[7] = tested on: PPARg:RXRa (NR concentration 180 nM, RXRa partner concentration 90 nM)
In short: as §1

[8] = tested on: PPARg:RXRa 270nM:90nM, anti-RXR (NR concentration 270 nM, RXRa partner concentration 90 nM)
In short: as §1

[9] = tested on: PPARg:RXRa 30nM:10nM, anti-RXR (NR concentration 30 nM, RXRa partner concentration 10 nM)
In short: as §1

[10] = tested on: PPARg:RXRa 90nM:30nM, anti-RXR (NR concentration 90 nM, RXRa partner concentration 30 nM)
In short: as §1

[11] = tested on: PPARg:RXRa DBDmut IVT, anti-RXR (DBD mutation: RXRa K156A/R161A, NR concentration 270 nM, RXRa partner concentration 90 nM)
In short: as §1

[12] = tested on: PPARg:RXRa IVT, anti-PPARg (NR concentration 270 nM, RXRa partner concentration 90 nM)
In short: as §1

[13] = tested on: PPARg DBDmut:RXRa IVT, anti-PPARg (DBD mutation: PPARg1 K132A/R137A, NR concentration 270 nM, RXRa partner concentration 90 nM)
In short: as §1

[14] = tested on: PPARg DBDmut IVT, anti-PPARg (DBD mutation: PPARg1 K132A/R137A, NR concentration 270 nM)
In short: as §1

[15] = tested on: PPARg homodimer (NR concentration 180 nM)
In short: as §1

[16] = tested on: PXR:RXRa (NR concentration 270 nM, RXRa partner concentration 90 nM)
In short: as §1

[17] = tested on: PXR homodimer (NR concentration 270 nM)
In short: as §1

[18] = tested on: RARa:RXR (NR concentration 270 nM, RXRa partner concentration 90 nM)
In short: as §1

[19] = tested on: RARa homodimer (NR concentration 270 nM)
In short: as §1

[20] = tested on: RARb:RXRa (NR concentration 270 nM, RXRa partner concentration 90 nM)
In short: as §1

Sequence | PBM binding z-score [1] | PBM binding z-score [2] | PBM binding z-score [3] | PBM binding z-score [4] | PBM binding z-score [5] | PBM binding z-score [6] | PBM binding z-score [7] | PBM binding z-score [8] | PBM binding z-score [9] | PBM binding z-score [10] | PBM binding z-score [11] | PBM binding z-score [12] | PBM binding z-score [13] | PBM binding z-score [14] | PBM binding z-score [15] | PBM binding z-score [16] | PBM binding z-score [17] | PBM binding z-score [18] | PBM binding z-score [19] | PBM binding z-score [20]
CCTAGCAGGCCAGGCTCACTCAAGCATTTCGCTT | -0.543 | -0.545 | -0.346 | -0.706 | -0.617 | -0.794 | -0.439 | -0.638 | -1.13 | -0.853 | 0.917 | -0.38 | -2.2 | -2.12 | -1.28 | -0.919 | -0.688 | -1.09 | -0.856 | -0.239
TCTGCTAGGTCAACGATGGTTAGCTAATCTGCTA | 3.1 | 2.08 | -0.301 | 1.46 | -0.085 | 3.09 | 2.34 | 3.09 | 1.82 | 2.54 | 4.04 | 4.11 | 0.206 | 0.0855 | 0.625 | 1.24 | -0.803 | 2.11 | -0.888 | 4.14
CCGGCTGGGGCAAAGGTTACCATACTCAGTACGA | 1.59 | 1.59 | -0.197 | 2.03 | -1.05 | 4.48 | 8.25 | 7.31 | 6.14 | 7.57 | 0.545 | 3.78 | -0.945 | -1.06 | 1.1 | 2.59 | -0.422 | 3.83 | -0.653 | 2.41
GCTAGCAGGCCACTTGGGTCACTCAATGACGGGC | 0.0158 | -0.115 | -0.748 | 0.0102 | -0.778 | 0.888 | 0.483 | 0.199 | -0.326 | -0.355 | 1.43 | 1.32 | -1.04 | -0.967 | -0.431 | 0.269 | -0.237 | 0.575 | -0.207 | 1.34
CCTACTGGGCCAAAGGTTATTGATTCCAATGCTC | 0.648 | 1.32 | 0.345 | 1.76 | -0.363 | 5.33 | 10.4 | 9.22 | 8.72 | 10.5 | 5.27 | 5.88 | 0.256 | -0.287 | 0.925 | 1.39 | 0.0532 | 2.34 | -0.256 | 1.53
TATACAGGGTCAAAGGCCAGAGTACGAATGTCGA | 7.35 | 6.25 | 2.5 | 4.96 | 1.86 | 6.57 | 8.48 | 7.61 | 5.77 | 7.93 | 2.36 | 5.11 | 2.18 | 1.49 | 2.55 | 4.55 | 0.583 | 5.75 | 0.928 | 4.5
TCTCGGAGGACATGAAAGGTCAGAGCTCGACATC | 2.65 | 3.67 | 2.92 | 3.09 | -0.221 | 3.34 | 1 | 2.68 | 2.8 | 2.61 | 2.04 | 1.1 | -0.0886 | -0.561 | 2.54 | 3.59 | 0.0503 | 3.72 | 0.458 | 3.99
ACTTACGGGTCAACGAGGTTAGAGCACGCGTATA | 6.72 | 4.76 | 0.422 | 3.9 | 0.261 | 5.57 | 5.52 | 5.72 | 2.15 | 4.13 | 3.74 | 4.28 | 0.679 | 0.825 | 2.64 | 4.7 | 1.33 | 4.99 | 0.957 | 4.2
CAATCTAGGTCAAGAGGTCAAAGTCCGCTTCCCG | 7.07 | 6.49 | 6.61 | 5.64 | 2.31 | 6.48 | 10.2 | 8.66 | 7.43 | 9.5 | 8.4 | 8.71 | 5.68 | 4.57 | 9.94 | 6.5 | 3.63 | 8.3 | 5.1 | 5.36
CCGACTGGGGCACAAGGTTACCATAAGCCAGCCC | 0.122 | 1.73 | -0.433 | 0.74 | -1.16 | 2.2 | 2.92 | 3.16 | 0.724 | 2.49 | 3.82 | 4.45 | -0.334 | -0.282 | 1.62 | 0.226 | -0.93 | 0.828 | -0.242 | 1.46
AGAATGACGTTACCAAAGATCAGGGAAACGCTTG | -0.187 | -0.0658 | -0.236 | -0.336 | -0.144 | -0.289 | 0.77 | 0.125 | 0.189 | 0.17 | -0.672 | -0.0252 | 0.249 | 0.258 | 0.216 | -0.527 | -0.0125 | -0.159 | 0.157 | -0.301
AATACAGGGTCACTAGGCCTGAGTAGGTACGAAT | 6.29 | 4.71 | 0.651 | 3.72 | 0.544 | 5.53 | 6.71 | 5.29 | 2.26 | 4.42 | 2.96 | 4.76 | 1.25 | 1.34 | 2.04 | 2.85 | 0.251 | 3.86 | 0.431 | 4.06
CCTTACGGGTCACTCCAGGTTATAGGATCGGAGT | 4.94 | 7.84 | 1.93 | 5.04 | -0.0329 | 4.39 | 3.38 | 3.76 | 1.12 | 2.6 | 2.49 | 4 | 0.265 | 0.385 | 1.86 | 5.21 | 0.588 | 4.1 | 0.817 | 3.8
TCAGATAGGTAATACAGGTGAAAGTCGGCATCTA | 0.862 | 1.41 | 0.032 | 0.889 | 0.0501 | 1.72 | 0.936 | 2.37 | 4.15 | 3.25 | 2.72 | 1.82 | 0.894 | 0.382 | 0.675 | 0.557 | 0.387 | 0.619 | 1.19 | 0.567
TCTCGGACGACACGAAGGTCAGAGCTTTCCAGAG | 1.58 | 0.965 | -0.0974 | 1.17 | -0.374 | 1.96 | 0.474 | 1.77 | 2.37 | 2.15 | 1.39 | 0.576 | -1.3 | -0.777 | 1.07 | 1.61 | -0.245 | 1.95 | 0.13 | 2.8
CGACCTAGGTCAGAACAGGACAGTGAAGGATGAT | 2.95 | 1.5 | 0.143 | 1.08 | -0.535 | 2.08 | 1.55 | 1.2 | -0.0187 | 0.682 | 2.58 | 2.09 | -0.486 | -0.795 | 1.04 | 1.42 | -0.195 | 0.948 | 0.342 | 3.33
TAGCCTAGGTCAGATCGGGCCGGTATACGCTATA | 1.49 | 0.768 | -0.645 | 0.506 | -0.232 | 1.27 | 0.615 | 0.655 | -0.199 | 0.0642 | 0.592 | 1.34 | -0.27 | -0.214 | 0.114 | 0.345 | -0.722 | 0.515 | -0.746 | 2.98
TAGCCTAAGTCATTCAGGGGCCAGTATAGAAAGC | 0.125 | -0.0745 | -0.319 | 0.338 | -0.276 | 0.0691 | 0.0111 | 0.16 | -0.308 | -0.241 | -0.155 | -0.0585 | 0.0399 | 0.2 | 0.00647 | 0.14 | -0.297 | 0.276 | -0.483 | 0.478

— the supplement of paper PMC6555819
